Source: the supplement of paper PMC6518042
Unmarked numbers belong to inactive results.

Tested on: Pectobacterium parmentieri SCC3193
Test: DuctApe activity index (growth/respiration on compound as sole nutrient source, blank-subtracted) (activity index (0-3)); higher = stronger utilization of the compound, active = 3 or more
Details: nutrient role (plate category): carbon
Procedure: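 Biolog Phenotype Microarray plates PM1, PM2A (carbon), PM3 (nitrogen) and PM4 (phosphorus/sulfur) inoculated with P. parmentieri SCC3193 in M9-C minimal salts medium with Biolog dye A, and read in the OmniLog for 46 h. Each well was tested in triplicate and the experiment was run twice. DuctApe computed a blank-subtracted activity index (AV, 0-3) from the mean curves; growth is positive at AV >= 3 and negative at AV <= 2.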

Question: With `CC[C@H](C)[C@H](N)C(=O)O` [L-Isoleucine] as the molecule, how does the DuctApe activity index read?
Answer: 0

Question: With `N[C@H](CC(=O)O)C(=O)O` [D-Aspartic acid] as the molecule, how does the DuctApe activity index read?
Answer: 3 (active)

Question: With `NCC(=O)O` [Glycine] as the molecule, how does the DuctApe activity index read?
Answer: 0

Question: How did the DuctApe activity index turn out when `OC[C@H]1O[C@@H]2O[C@H]3[C@H](O)[C@@H](O)[C@@H](O[C@H]4[C@H](O)[C@@H](O)[C@@H](O[C@H]5[C@H](O)[C@@H](O)[C@@H](O[C@H]6[C@H](O)[C@@H](O)[C@@H](O[C@H]7[C@H](O)[C@@H](O)[C@@H](O[C@H]8[C@H](O)[C@@H](O)[C@@H](O[C@H]9[C@H](O)[C@@H](O)[C@@H](O[C@H]1[C@H](O)[C@H]2O)O[C@@H]9CO)O[C@@H]8CO)O[C@@H]7CO)O[C@@H]6CO)O[C@@H]5CO)O[C@@H]4CO)O[C@@H]3CO` [g-Cyclodextrin] was run?
Answer: 0

Question: Which DuctApe activity index does the source give for `OC[C@@H]1OC(O)[C@@H](O)[C@H](O)[C@H]1O` (stereo partly drawn) [L-Glucose] here?
Answer: 0

Question: For `CO[C@@H]1OC[C@@H](O)[C@H](O)[C@H]1O` [b-Methyl-D-Xyloside], which DuctApe activity index is on record?
Answer: 0

Question: How did the DuctApe activity index turn out when `O=C(O)Cc1ccc(O)cc1` [p-Hydroxyphenyl Acetic acid] was run?
Answer: 0

Question: Which DuctApe activity index does the source give for `CO[C@@H]1O[C@H](CO)[C@H](O)[C@H](O)[C@H]1O` [b-Methyl-D-Galactoside] here?
Answer: 2

Question: Which DuctApe activity index does the source give for `CC(=O)CC(=O)O` [Acetoacetic acid] here?
Answer: 0

Question: With `O=C(O)[C@H](O)[C@@H](O)[C@H](O)[C@H](O)CO[C@H]1O[C@H](CO)[C@H](O)[C@H](O)[C@H]1O` [Melibionic acid] as the molecule, how does the DuctApe activity index read?
Answer: 0

Question: How did the DuctApe activity index turn out when `CC(=O)N[C@H]1C(O)O[C@H](CO)[C@H](O)[C@@H]1O` (stereo partly drawn) [N-Acetyl-D-Galactosamine] was run?
Answer: 3 (active)

Question: Which DuctApe activity index does the source give for `O=c1[nH]cnc2c1ncn2[C@@H]1O[C@H](CO)[C@@H](O)[C@H]1O` [Inosine] here?
Answer: 1

Question: How did the DuctApe activity index turn out when `O=C[C@@H](O)[C@H](O[C@@H]1O[C@H](CO)[C@H](O)[C@H](O)[C@H]1O)[C@H](O)CO` [3-O-b-D-Galactopyranosyl-D-Arabinose] was run?
Answer: 1

Question: Which DuctApe activity index does the source give for `O=P(O)(O)OC[C@H](O)CO` (racemic) [DL-a-Glycerol Phosphate] here?
Answer: 3 (active)

Question: For `NC(=O)[C@H]1O[C@@H](O)[C@H](O)[C@@H](O)[C@@H]1O` [Glucuronamide], which DuctApe activity index is on record?
Answer: 0

Question: With `NCCCCN` [Putrescine] as the molecule, how does the DuctApe activity index read?
Answer: 0

Question: With `OCc1ccccc1O[C@@H]1O[C@H](CO)[C@@H](O)[C@H](O)[C@H]1O` [Salicin] as the molecule, how does the DuctApe activity index read?
Answer: 3 (active)

Same assay, conditions: nutrient role (plate category): nitrogen

Question: Which DuctApe activity index does the source give for `CC[C@H](C)[C@H](N)C(=O)O` [L-Isoleucine] here?
Answer: 0

Question: For `O=C1NC(=O)C(=O)N1` [Parabanic acid], which DuctApe activity index is on record?
Answer: 0

Question: How did the DuctApe activity index turn out when `Nc1nc2[nH]cnc2c(=O)[nH]1` [Guanine] was run?
Answer: 0

Question: Which DuctApe activity index does the source give for `N[C@H](CC(=O)O)C(=O)O` [D-Aspartic acid] here?
Answer: 2

Question: How did the DuctApe activity index turn out when `NCCO` [Ethanolamine] was run?
Answer: 0

Question: How did the DuctApe activity index turn out when `N[C@@H](CS)C(=O)O` [L-Cysteine] was run?
Answer: 0

Question: With `NCC(=O)O` [Glycine] as the molecule, how does the DuctApe activity index read?
Answer: 0

Question: `Nc1ccn([C@@H]2O[C@H](CO)[C@@H](O)[C@H]2O)c(=O)n1` [Cytidine] was tested. Which DuctApe activity index did it give?
Answer: 3 (active)

Question: `CC(=O)N[C@H]1C(O)O[C@H](CO)[C@H](O)[C@@H]1O` (stereo partly drawn) [N-Acetyl-D-Galactosamine] was tested. Which DuctApe activity index did it give?
Answer: 3 (active)

Question: For `O=c1[nH]cnc2c1ncn2[C@@H]1O[C@H](CO)[C@@H](O)[C@H]1O` [Inosine], which DuctApe activity index is on record?
Answer: 0

Question: With `NC(=O)[C@H]1O[C@@H](O)[C@H](O)[C@@H](O)[C@@H]1O` [Glucuronamide] as the molecule, how does the DuctApe activity index read?
Answer: 2

Question: For `NCCCCN` [Putrescine], which DuctApe activity index is on record?
Answer: 0

Same assay, conditions: nutrient role (plate category): phosphate & sulphur

Question: `O=P(O)(O)OP(=O)(O)O` [Pyrophosphate] was tested. Which DuctApe activity index did it give?
Answer: 1

Question: `C[N+](C)(C)CCOP(=O)(O)O` [Phosphoryl Choline] was tested. Which DuctApe activity index did it give?
Answer: 1

Question: With `N[C@@H](CS)C(=O)O` [L-Cysteine] as the molecule, how does the DuctApe activity index read?
Answer: 0

Question: Which DuctApe activity index does the source give for `Nc1ccc(S(=O)(=O)O)cc1` [p-Aminobenzene Sulfonic acid] here?
Answer: 0

Question: How did the DuctApe activity index turn out when `C[S+]([O-])CC[C@H](N)C(=O)O` (stereo partly drawn) [L-Methionine Sulfoxide] was run?
Answer: 1

Question: `Cc1cn([C@H]2C[C@H](OP(=O)(O)O)[C@@H](CO)O2)c(=O)[nH]c1=O` [Thymidine 3`-Monophosphate] was tested. Which DuctApe activity index did it give?
Answer: 2

Question: With `Nc1ccn([C@@H]2O[C@H](CO)[C@@H](OP(=O)(O)O)[C@H]2O)c(=O)n1` [Cytidine 3`-Monophosphate] as the molecule, how does the DuctApe activity index read?
Answer: 2

Question: Which DuctApe activity index does the source give for `N[C@@H]1[C@@H](O)[C@H](O)[C@@H](COP(=O)(O)O)O[C@@H]1O` [D-Glucosamine-6-Phosphate] here?
Answer: 2

Question: `O=P(O)(O)OC[C@H](O)CO` (racemic) [DL-a-Glycerol Phosphate] was tested. Which DuctApe activity index did it give?
Answer: 1

Question: With `N[C@H](COP(=O)(O)O)C(=O)O` [O-Phospho-D-Serine] as the molecule, how does the DuctApe activity index read?
Answer: 2

Question: `CC(=O)N[C@@H](CS)C(=O)O` [N-Acetyl-L-Cysteine] was tested. Which DuctApe activity index did it give?
Answer: 1
